Test results published in PubChem BioAssay.

The molecules below were run on Human papillomavirus type 1a E7 protein (residues 1-88) (assay: HPV1a E7 small-molecule binders, primary screen, biochemical, small-molecule microarray, residues 1-88, 635 nm (AID 1129)). Settings: small-molecule microarray binding, fluorescence 635 nm; higher = more signal.

Structure (SMILES)	composite z-score
CC(C)c1ccc(NN2C(C(O)c3c(F)cccc3Cl)C=CC3C(=O)N(c4ccccc4)C(=O)C32)cc1 (configuration not stated)	1.13
CC(C)(C)OC(=O)CC[C@@]1(C(=O)O)N=C(c2ccc(OCCCO)cc2)O[C@@H]1c1ccccc1N=[N+]=[N-]	0.826
COC(=O)C[C@@H]1C[C@H](C)[C@]2(O1)C(=O)N(Cc1ccccc1)c1ccc(NC(C)=O)cc12	0.453
COCC1=C2[C@@H](CCc3ccccc3)OB(O)C[C@@H]2[C@@H]2C(=O)N(Cc3ccccc3)C(=O)[C@@H]2C1	-0.147
C=CCOC(=O)[C@@H]1[C@H]2C(=O)O[C@H](c3ccccc3)[C@H](c3ccccc3)N2[C@H](c2ccc(OCCOC(=O)[C@@H]3C[C@@H]4C(=O)NCC(=O)N4[C@@H]3c3cccc(OCCO)c3)cc2)[C@@]12C(=O)Nc1ccc(I)cc12	1.17
C=CCC(OC(C)=O)[C@@H]1[C@@H](N(Cc2cccc3ccccc23)C(=O)c2ccc(C)cc2)c2cc(OCCCO)ccc2N1C(=O)Cc1ccc(OC)cc1 (some centres not stated)	-0.0914
O=C1OCCC=C[C@H]2OC34C=CCN(Cc5ccccc5)C(=O)[C@H]3N(CCCCCO)C(=O)[C@@H]4C12 (some centres not stated)	0.702
O=C(OCCF)C1=CCC(c2cccc(Cl)c2)O1 (configuration not stated)	0.628
[N-]=[N+]=NCc1ccccc1[C@@H]1OC(c2ccc(OCCCO)cc2)=N[C@]1(Cc1ccccc1)C(=O)N1CCCCC1	1.2
Cc1cc(C)c(C(O)C2C=CC3C(=O)N(c4ccccc4)C(=O)C3N2Nc2ccc(C#N)cc2)c(C)c1 (configuration not stated)	1.23
C=C[C@@H](COC(C)=O)N(Cc1ccccc1[N+](=O)[O-])S(=O)(=O)c1ccc(Br)cc1	1.11
COc1ccc(C#Cc2ccc3c(c2)[C@]2(C(=O)N3)[C@H](c3ccc(O)cc3)N3[C@H](c4ccccc4)[C@H](c4ccccc4)OC(=O)[C@H]3[C@@H]2C(=O)NC[C@H](O)c2ccccc2)cc1	1.21
C=CCNC(=O)[C@@H]1[C@H]2C(=O)O[C@H](c3ccccc3)[C@H](c3ccccc3)N2[C@H](c2ccccc2OCCO)[C@@]12C(=O)Nc1ccc(C#CC3=CCCCC3)cc12	1.22
[N-]=[N+]=NCc1ccccc1[C@@H]1OC(c2ccc(OCCCO)cc2)=N[C@]1(Cc1ccccc1N=[N+]=[N-])C(=O)NCc1ccccc1	1.17
COCCOC(=O)N1C(=O)[C@@]2(c3cc(C#CCCO)ccc31)[C@H](c1ccccc1OCCO)N1[C@H](c3ccccc3)[C@H](c3ccccc3)OC(=O)[C@H]1[C@@H]2C(=O)N1CCN(c2ncccn2)CC1	1.21
CCCCC=C[C@@H](NC(=O)c1ccc(C(=O)OC)cc1)c1ccccc1	1.05
CC(C)NC(=O)[C@@H]1c2ccccc2C(=O)N(Cc2ccccc2Cl)[C@H]1c1ccc(CO)cc1	0.247
COc1cc2c(cc1OC)CN(C(=O)[C@@H]1[C@H]3C(=O)O[C@H](c4ccccc4)[C@H](c4ccccc4)N3[C@H](c3ccccc3OCCO)[C@@]13C(=O)Nc1ccc(C#CCNC(N)=O)cc13)CC2	0.923
O=C1C=CC(=O)[C@@H]2CC(COc3ccccc3)=C3[C@@H](CCc4ccccc4)OB(O)C[C@@H]3[C@H]12	0.273
O=C(NCc1ccccc1)[C@]1(CCS(=O)(=O)c2ccccc2)N=C(c2ccc(OCCCO)cc2)O[C@@H]1c1ccccc1	1.18
COc1ccc(C#Cc2ccc3c(c2)[C@]2(C(=O)N3)[C@H](C(=O)NC[C@H](O)c3ccccc3)[C@H]3C(=O)O[C@H](c4ccccc4)[C@H](c4ccccc4)N3[C@@H]2c2ccc(OCCO)cc2)cc1	0.991
CCOc1cc(C(O)C2C=CC3C(=O)N(c4ccccc4)C(=O)C3N2Nc2ccc([N+](=O)[O-])cc2)ccc1O (configuration not stated)	1.06
[N-]=[N+]=NCc1ccccc1C[C@]1(C(=O)NCCN2CCOCC2)N=C(c2ccc(OCCCO)cc2)O[C@H]1c1ccccc1N=[N+]=[N-]	1.25
C=C[C@@H](COC(C)=O)N(Cc1ccc([N+](=O)[O-])cc1)S(=O)(=O)c1ccc(Br)cc1	1.17
COc1ccc(CCNC(=O)[C@@]2(c3ccc([N+](=O)[O-])cc3)CC(=O)N(CC34CC5CC(CC(C5)C3)C4)[C@@H]2c2ccc(CO)cc2)cc1	1.17
COCC(=C=CC[C@H](O)c1ccc(OCCO)cc1)C[C@H](O)c1cc(Cl)cc(Cl)c1O	0.907
CO[C@H]1O[C@H](CO)[C@@H](OC(=O)Nc2ccc3c(c2)OCO3)[C@H](OC(=O)Nc2ccccc2)[C@H]1OC(=O)Nc1ccccc1	1.28
